Measured values: the supplement of paper PMC10849652
About 7,900 targets were measured; listed, in parts, are those with a hit and a random draw of the rest. About 0.6% of all pairs of compound and target were hits. Unmarked numbers belong to inactive results.

Tests used:
Assay in all cases: log2 fold change, soluble protein after heating vs DMSO (PISA); higher = thermal stabilisation; K562 cells, 10 uM, 30 min; active = over 0.2 and 3.5 SD of the protein, either way, in both replicates (recomputed)
[1] = compound: CC[C@@H]1C(=O)N(C)c2cnc(Nc3ccc(C(=O)NC4CCN(C)CC4)cc3OC)nc2N1C1CCCC1
In short: (§1)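 Quantification of soluble protein used TMTpro 16plex LC-MS/MS, with channel sums equalised. Samples were the supernatant after 21,000xg for 90 min of pooled aliquots from K562 cells (2×10^6 cells/mL) treated with 10 μM compound for 30 min, heated for 3 min over 48°C-58°C, and extracted in PBS with 0.5% NP-40 at 4°C. Values, from duplicates, describe thermal stability against control samples on a log2 fold-change scale.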

volasertib = compound: CC[C@@H]1C(=O)N(C)c2cnc(Nc3ccc(C(=O)N[C@H]4CC[C@H](N5CCN(CC6CC6)CC5)CC4)cc3OC)nc2N1C(C)C [volasertib]
In short: as §1

[2] = compound: CC[C@H](C)N1C=C(C2=C(C=C(C=C21)C3=CN=C(C=C3)N4CCNCC4)C(=O)NCC5=C(C=C(NC5=O)C)C)C
In short: as §1

epoxomicin = compound: CC[C@H](C)[C@@H](C(=O)N[C@@H]([C@@H](C)O)C(=O)N[C@@H](CC(C)C)C(=O)[C@]1(CO1)C)NC(=O)[C@H]([C@@H](C)CC)N(C)C(=O)C [epoxomicin]
In short: as §1

[3] = compound: CCn1c(C(=O)N(C2CC2)C2CC2)cc2c3c(ncn3C)c(Nc3cc(C)n(C)n3)nc21
In short: as §1

[4] = compound: CCn1cc(-c2ccnc3[nH]c(-c4cccc(CN(C)C)c4)cc23)c(-c2ccc(NC(=O)N(C)C)cc2)n1
In short: as §1

[5] = compound: CN(C)CC(=O)Nc1ccc2[nH]c(=O)c3ccccc3c2c1
In short: as §1

rosiglitazone = compound: CN(CCOC1=CC=C(C=C1)C[C@H]2C(=O)NC(=O)S2)C3=CC=CC=N3 (racemic) [rosiglitazone]
In short: as §1

[6] = compound: CN1C2=C(C3=C1C(=O)N(N=C3)CC4=CC(=CC=C4)N)SC(=C2)S(=O)C
In short: as §1

[7] = compound: CN1CCC(CNc2ccc3ncc(-c4cccc(OC(F)(F)F)c4)n3n2)CC1
In short: as §1

saracatinib = compound: CN1CCN(CCOc2cc(OC3CCOCC3)c3c(Nc4c(Cl)ccc5c4OCO5)ncnc3c2)CC1 [saracatinib]
In short: as §1

sotrastaurin = compound: CN1CCN(c2nc(C3=C(c4c[nH]c5ccccc45)C(=O)NC3=O)c3ccccc3n2)CC1 [sotrastaurin]
In short: as §1

alvocidib = compound: CN1CC[C@H](c2c(O)cc(O)c3c(=O)cc(-c4ccccc4Cl)oc23)[C@H](O)C1 [alvocidib]
In short: as §1

Tubastatin A = compound: CN1CCc2c(c3ccccc3n2Cc2ccc(C(=O)NO)cc2)C1 [Tubastatin A]
In short: as §1

[8] = compound: CNC(=O)C1=CC=CC=C1NC2=NC(=NC=C2Cl)NC3=C(C=C(C=C3)N4CCOCC4)OC
In short: as §1

defactinib = compound: CNC(=O)c1ccc(Nc2ncc(C(F)(F)F)c(NCc3nccnc3N(C)S(C)(=O)=O)n2)cc1 [defactinib]
In short: as §1

rucaparib = compound: CNCc1ccc(-c2[nH]c3cc(F)cc4c3c2CCNC4=O)cc1 [rucaparib]
In short: as §1

[9] = compound: CNc1nc(-c2ccc3c(N)n[nH]c3c2)cc(N2C[C@@H](C(=O)NC3CCCCC3)CC[C@H]2C)n1
In short: as §1

encorafenib = compound: COC(=O)N[C@@H](C)CNc1nccc(-c2cn(C(C)C)nc2-c2cc(Cl)cc(NS(C)(=O)=O)c2F)n1 [encorafenib]
In short: as §1

[10] = compound: COC(=O)[C@H](CCSC)NC(=O)C1=C(C=C(C=C1)NC[C@H](CS)N)C2=CC=CC=C2
In short: as §1

Chain of UniProt P55060 (P55060 whole entry, looked up): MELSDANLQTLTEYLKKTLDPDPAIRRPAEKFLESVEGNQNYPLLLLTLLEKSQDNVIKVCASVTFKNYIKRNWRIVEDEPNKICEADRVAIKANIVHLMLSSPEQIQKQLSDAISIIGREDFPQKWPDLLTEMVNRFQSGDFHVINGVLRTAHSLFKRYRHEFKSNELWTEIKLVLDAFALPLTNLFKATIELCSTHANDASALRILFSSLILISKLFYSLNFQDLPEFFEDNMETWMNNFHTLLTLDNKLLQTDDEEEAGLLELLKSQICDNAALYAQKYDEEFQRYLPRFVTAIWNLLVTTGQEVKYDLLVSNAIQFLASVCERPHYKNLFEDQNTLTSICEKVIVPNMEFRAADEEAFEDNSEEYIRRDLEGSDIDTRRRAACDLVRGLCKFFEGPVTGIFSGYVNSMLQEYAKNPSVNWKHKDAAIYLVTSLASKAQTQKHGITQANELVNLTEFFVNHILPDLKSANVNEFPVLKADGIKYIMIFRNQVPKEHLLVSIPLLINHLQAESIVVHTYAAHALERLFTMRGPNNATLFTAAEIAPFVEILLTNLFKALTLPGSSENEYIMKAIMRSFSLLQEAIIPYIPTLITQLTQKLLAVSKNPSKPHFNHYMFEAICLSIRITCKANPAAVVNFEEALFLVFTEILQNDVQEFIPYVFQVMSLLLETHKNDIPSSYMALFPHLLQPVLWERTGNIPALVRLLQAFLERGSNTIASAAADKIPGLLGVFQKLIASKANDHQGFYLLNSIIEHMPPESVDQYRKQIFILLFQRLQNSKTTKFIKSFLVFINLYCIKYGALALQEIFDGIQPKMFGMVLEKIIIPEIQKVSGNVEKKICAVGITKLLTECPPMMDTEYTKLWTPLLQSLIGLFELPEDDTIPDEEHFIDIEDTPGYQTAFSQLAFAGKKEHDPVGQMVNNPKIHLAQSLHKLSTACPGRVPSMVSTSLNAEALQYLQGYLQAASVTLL
Chain of UniProt O60563 (O60563 whole entry, looked up): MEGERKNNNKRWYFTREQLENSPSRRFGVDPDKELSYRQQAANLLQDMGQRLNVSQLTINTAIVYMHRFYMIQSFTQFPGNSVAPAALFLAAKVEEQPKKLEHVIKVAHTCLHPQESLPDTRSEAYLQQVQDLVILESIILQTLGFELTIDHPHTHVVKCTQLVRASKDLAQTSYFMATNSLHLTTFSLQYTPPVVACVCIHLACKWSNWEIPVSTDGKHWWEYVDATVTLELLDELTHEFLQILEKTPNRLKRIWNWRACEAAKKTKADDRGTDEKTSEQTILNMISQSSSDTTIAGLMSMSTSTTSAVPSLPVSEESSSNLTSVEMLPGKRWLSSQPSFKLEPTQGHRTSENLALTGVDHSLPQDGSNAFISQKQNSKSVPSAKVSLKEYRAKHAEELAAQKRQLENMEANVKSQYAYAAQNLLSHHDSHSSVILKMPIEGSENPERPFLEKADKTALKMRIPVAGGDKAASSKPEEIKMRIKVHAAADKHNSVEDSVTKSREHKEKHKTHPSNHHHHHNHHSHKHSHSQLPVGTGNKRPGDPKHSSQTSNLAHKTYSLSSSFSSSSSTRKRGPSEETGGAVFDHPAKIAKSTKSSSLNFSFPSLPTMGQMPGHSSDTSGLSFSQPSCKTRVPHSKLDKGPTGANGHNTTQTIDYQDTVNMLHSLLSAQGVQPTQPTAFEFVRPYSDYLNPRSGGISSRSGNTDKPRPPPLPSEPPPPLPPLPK
Chain of UniProt Q99807 (Q99807 whole entry, looked up): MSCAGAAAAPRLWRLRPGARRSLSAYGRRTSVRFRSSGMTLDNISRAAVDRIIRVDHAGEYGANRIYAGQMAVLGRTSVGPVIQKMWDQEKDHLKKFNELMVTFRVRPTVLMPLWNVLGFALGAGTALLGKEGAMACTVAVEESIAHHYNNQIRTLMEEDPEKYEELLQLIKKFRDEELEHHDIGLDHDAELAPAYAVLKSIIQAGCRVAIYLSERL
Chain of UniProt P16152 (P16152 whole entry, looked up): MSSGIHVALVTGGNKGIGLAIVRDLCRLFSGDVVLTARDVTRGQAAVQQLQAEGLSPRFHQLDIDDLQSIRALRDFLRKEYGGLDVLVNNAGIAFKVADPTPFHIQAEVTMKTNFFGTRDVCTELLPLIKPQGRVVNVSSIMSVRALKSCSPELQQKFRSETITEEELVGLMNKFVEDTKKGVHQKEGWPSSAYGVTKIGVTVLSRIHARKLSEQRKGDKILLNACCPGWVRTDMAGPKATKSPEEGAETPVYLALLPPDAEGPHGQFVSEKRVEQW
Chain of UniProt Q13057 (Q13057 whole entry, looked up): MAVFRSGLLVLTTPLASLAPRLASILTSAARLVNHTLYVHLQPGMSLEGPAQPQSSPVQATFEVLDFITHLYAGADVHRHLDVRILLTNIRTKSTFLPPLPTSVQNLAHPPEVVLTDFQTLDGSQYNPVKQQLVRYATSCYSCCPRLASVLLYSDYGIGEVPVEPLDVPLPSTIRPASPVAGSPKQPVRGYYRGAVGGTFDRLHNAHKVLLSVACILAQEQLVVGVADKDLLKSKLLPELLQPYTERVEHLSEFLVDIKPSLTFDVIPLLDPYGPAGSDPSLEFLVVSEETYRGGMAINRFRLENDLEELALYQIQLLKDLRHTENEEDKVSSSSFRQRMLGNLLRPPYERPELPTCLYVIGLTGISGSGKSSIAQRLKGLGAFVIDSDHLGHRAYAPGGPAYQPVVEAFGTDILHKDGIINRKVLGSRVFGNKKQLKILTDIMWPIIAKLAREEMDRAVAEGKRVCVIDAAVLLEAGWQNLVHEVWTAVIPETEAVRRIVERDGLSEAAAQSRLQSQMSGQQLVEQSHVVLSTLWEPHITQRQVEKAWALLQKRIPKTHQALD
Chain of UniProt Q96G23 (Q96G23 whole entry, looked up): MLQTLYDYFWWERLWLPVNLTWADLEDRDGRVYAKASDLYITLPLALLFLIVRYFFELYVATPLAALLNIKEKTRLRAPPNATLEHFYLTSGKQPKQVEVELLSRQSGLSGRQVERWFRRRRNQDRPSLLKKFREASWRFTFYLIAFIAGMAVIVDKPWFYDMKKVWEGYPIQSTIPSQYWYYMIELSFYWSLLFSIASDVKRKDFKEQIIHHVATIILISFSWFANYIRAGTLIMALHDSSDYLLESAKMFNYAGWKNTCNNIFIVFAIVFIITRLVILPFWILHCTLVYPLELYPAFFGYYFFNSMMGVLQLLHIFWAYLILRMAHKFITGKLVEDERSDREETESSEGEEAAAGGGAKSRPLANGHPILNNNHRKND
Chain of UniProt P05937 (P05937 whole entry, looked up): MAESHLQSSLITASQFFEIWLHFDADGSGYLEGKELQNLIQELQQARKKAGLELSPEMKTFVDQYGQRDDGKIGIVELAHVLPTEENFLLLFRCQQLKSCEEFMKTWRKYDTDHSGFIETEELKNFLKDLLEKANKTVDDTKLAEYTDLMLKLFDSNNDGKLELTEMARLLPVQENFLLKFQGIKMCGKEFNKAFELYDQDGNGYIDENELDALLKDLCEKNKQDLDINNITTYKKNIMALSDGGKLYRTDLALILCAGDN

Row | Target | log2 fold change [1] | log2 fold change (volasertib) | log2 fold change [2] | log2 fold change (epoxomicin) | log2 fold change [3] | log2 fold change [4] | log2 fold change [5] | log2 fold change (rosiglitazone) | log2 fold change [6] | log2 fold change [7] | log2 fold change (saracatinib) | log2 fold change (sotrastaurin) | log2 fold change (alvocidib) | log2 fold change (Tubastatin A) | log2 fold change [8] | log2 fold change (defactinib) | log2 fold change (rucaparib) | log2 fold change [9] | log2 fold change (encorafenib) | log2 fold change [10]
1 | CALB1 (UniProt P05937) | -0.123 | -0.092 | -0.007 | 0.043 | 0.003 | 0.05 | 0.016 | 0.027 | -0.039 | -0.282 (active) | 0.033 | 0.008 | 0.034 | -0.026 | 0.02 | 0.013 | -0.07 | -0.14 | 0.023 | 0.021
2 | CCNT1 (UniProt O60563) | 0.023 | -0.085 | 0.069 | -0.063 | 0.028 | 0.035 | -0.055 | -0.024 | 0.132 | -0.036 | -0.005 | -0.173 | -0.221 | 0.075 | -0.086 | -0.213 | 0.044 | 0.043 | 0.163 | 0.002
3 | COASY isoform 2 (UniProt Q13057) | -0.068 | -0.266 (active) | 0.027 | -0.013 | 0.061 | -0.052 | 0.038 | 0.017 | -0.08 | -0.132 | 0.003 | -0.001 | -0.12 | -0.001 | 0.035 | -0.065 | 0.011 | -0.03 | 0.034 | -0.029
4 | CERS2 (UniProt Q96G23) | -0.148 | -0.133 | 0.011 | 0.03 | -0.004 | -0.001 | 0.001 | 0.088 | 0.007 | -0.46 (active) | 0.012 | -0.033 | -0.018 | -0.056 | -0.121 | -0.001 | 0.002 | -0.048 | 0.017 | 0.03
5 | CBR1 (UniProt P16152) | -0.001 | -0.041 | -0.017 | 0.06 | -0.006 | 0 | 0.005 | 0.013 | -0.077 | 0.077 | 0.02 | -0.005 | -0.098 | -0.059 | 0.011 | -0.041 | -0.01 | -0.003 | -0.024 | 0.004
6 | COQ7 (UniProt Q99807) | -0.035 | -0.009 | -0.01 | 0.013 | -0.005 | -0.041 | -0.047 | 0.038 | 0.023 | -0.05 | 0.024 | 0.055 | 0.009 | -0.009 | 0.043 | 0.03 | -0.062 | -0.028 | -0.058 | 0.059
7 | C19orf53 (UniProt Q9UNZ5) | 0.205 | 0.412 | 0.045 | -0.264 | 0.104 | 0.239 | -0.189 | -0.182 | 0.34 | 0.2 | -0.069 | -0.03 | 0.33 | 0.129 | 0.155 | 0.296 | 0.257 | 0.053 | 0.136 | 0.036
8 | CSE1L (UniProt P55060) | -0.209 (active) | -0.403 (active) | 0.047 | 0.03 | 0.002 | -0.068 | 0.008 | 0.047 | -0.095 | -0.181 | 0.032 | -0.076 | -0.069 | -0.033 | 0.016 | -0.092 | -0.059 | -0.057 | 0.022 | -0.013
